Measured values as given in PubChem BioAssay AID1159580 (chemical genetic matrix, 2015).
The whole screen tested about 5,500 compounds, of which about 2,000 (36%) were called active. Not shown: some 18% with an inconclusive outcome. Cut-off read from the data, not from the text of the source: active = normalized growth mostly below about 0.91 (no sharp cut-off); inconclusive = no clear call, values can overlap the other calls; inactive = mostly above about 0.92. The list shows a part of the results.

Test: chemical genetic growth profiling, strain panel (AID 1159580);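 note: tested at 20 µM; growth read once vehicle control cultures reached saturation at 30 °C; 1 = growth at the plate median or of vehicle wells; lower values mean less growth of the strain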
Settings: growth OD
[1] = S. cerevisiae deletion strains, locus YAL013W, strain DEP1, hits give low values
[2] = S. cerevisiae deletion strains, locus YBR229C, strain ROT2, hits give low values
[3] = S. cerevisiae deletion strains, locus YDL101C, strain DUN1, hits give low values
[4] = S. cerevisiae deletion strains, locus YDR150W, strain NUM1, hits give low values
[5] = S. cerevisiae deletion strains, locus YEL061C, strain CIN8, hits give low values
[6] = S. cerevisiae deletion strains, locus YGR078C, strain PAC10, hits give low values
[7] = S. cerevisiae deletion strains, locus YHR030C, strain SLT2, hits give low values
[8] = S. cerevisiae deletion strains, locus YHR087W, strain rtc3, hits give low values
[9] = S. cerevisiae deletion strains, locus YJR043C, strain POL32, hits give low values
[10] = S. cerevisiae deletion strains, locus YJR075W, strain HOC1, hits give low values
[11] = S. cerevisiae deletion strains, locus YKL190W, strain CNB1, hits give low values
[12] = S. cerevisiae deletion strains, locus YLR039C, strain RIC1, hits give low values
[13] = S. cerevisiae deletion strains, locus YLR058C, strain SHM2 (second series), hits give low values
[14] = S. cerevisiae deletion strains, locus YLR085C, strain ARP6, hits give low values
[15] = S. cerevisiae deletion strains, locus YLR262C, strain YPT6, hits give low values
[16] = S. cerevisiae deletion strains, locus YML094W, strain GIM5, hits give low values
[17] = S. cerevisiae deletion strains, locus YMR219W, strain ESC1, hits give low values
[18] = S. cerevisiae deletion strains, locus YMR263W, strain SAP30, hits give low values
[19] = S. cerevisiae deletion strains, locus YNL153C, strain GIM3, hits give low values
[20] = S. cerevisiae deletion strains, locus YNL298W, strain CLA4 (second series), hits give low values
[21] = S. cerevisiae deletion strains, locus YNL322C, strain KRE1, hits give low values
[22] = S. cerevisiae deletion strains, locus YNR030W, strain Alg12, hits give low values
[23] = S. cerevisiae deletion strains, locus YPL055C, strain LGE1, hits give low values
[24] = S. cerevisiae deletion strains, locus YPL241C, strain CIN2, hits give low values
[25] = S. cerevisiae deletion strains, locus YPR135W, strain CTF4, hits give low values
[26] = S. cerevisiae strains, strain wild type, hits give low values

Measured: normalized growth

CC12NC(=O)NC1(C)NC(=O)N2 (stereo not drawn)
inactive: [1] 1.04 | [2] 1.01 | S. cerevisiae deletion strains, locus YCL061C, strain MRC1, hits give low values 1 | [3] 1.01 | S. cerevisiae deletion strains, locus YDL134C, strain PPH21, hits give low values 1.02 | [4] 0.997 | [5] 1.03 | [6] 1.02 | S. cerevisiae deletion strains, locus YGR229C, strain SMI1, hits give low values 1.01 | [7] 1.07 | [8] 1.01 | [9] 1.01 | [10] 1.02 | [11] 1.03 | [12] 1.06 | [13] 1.02 | [14] 1.05 | [15] 1.04 | [16] 1.04 | [17] 1.01 | [18] 1.01 | S. cerevisiae deletion strains, locus YMR307W, strain GAS1, hits give low values 1.11 | [19] 1 | [20] 1.05 | [21] 1.01 | [22] 1.02 | S. cerevisiae deletion strains, locus YOL006C, strain TOP1, hits give low values 1.09 | [23] 1.04 | [24] 1.05 | [25] 1.02 | [26] 1.01

ClC1=C(C=Nc2ccc(Cl)cc2)CSc2ccc(Cl)cc21
inactive: S. cerevisiae deletion strains, locus YAR019C, strain CDC15, hits give low values 0.941 | S. cerevisiae deletion strains, locus YBL105C, strain PKC1, hits give low values 0.926 | S. cerevisiae deletion strains, locus YBR135W, strain CKS1, hits give low values 0.939 | S. cerevisiae deletion strains, locus YBR136W, strain MEC1, hits give low values 0.926 | S. cerevisiae deletion strains, locus YBR160W, strain CDC28, hits give low values 0.937 | S. cerevisiae deletion strains, locus YDL017W, strain CDC7, hits give low values 0.933 | S. cerevisiae deletion strains, locus YDL028C, strain MPS1, hits give low values 0.912 | [3] 0.945 | S. cerevisiae deletion strains, locus YDL108W, strain KIN28, hits give low values 0.923 | S. cerevisiae deletion strains, locus YDL132W, strain cdc53, hits give low values 0.936 | S. cerevisiae deletion strains, locus YDL214C, strain PRR2, hits give low values 0.896 | S. cerevisiae deletion strains, locus YDR052C, strain DBF4, hits give low values 0.943 | S. cerevisiae deletion strains, locus YDR054C, strain cdc34, hits give low values 0.919 | S. cerevisiae deletion strains, locus YDR226W, strain ADK1, hits give low values 0.914 | S. cerevisiae deletion strains, locus YDR477W, strain SNF1, hits give low values 0.879 | S. cerevisiae deletion strains, locus YER123W, strain YCK3, hits give low values 0.83 | S. cerevisiae deletion strains, locus YER133W, strain GLC7, hits give low values 0.891 | S. cerevisiae deletion strains, locus YFL009W, strain cdc4, hits give low values 0.924 | S. cerevisiae deletion strains, locus YFL029C, strain CAK1, hits give low values 0.928 | S. cerevisiae deletion strains, locus YFR003C, strain YPI1, hits give low values 0.94 | S. cerevisiae deletion strains, locus YFR019W, strain FAB1, hits give low values 0.909 | S. cerevisiae deletion strains, locus YFR028C, strain CDC14, hits give low values 0.935 | S. cerevisiae deletion strains, locus YGR040W, strain KSS1, hits give low values 0.866 | S. cerevisiae deletion strains, locus YGR052W, strain FMP48, hits give low values 0.905 | S. cerevisiae deletion strains, locus YGR092W, strain DBF2, hits give low values 0.796 | S. cerevisiae deletion strains, locus YHR079C, strain IRE1, hits give low values 0.862 | S. cerevisiae deletion strains, locus YHR082C, strain KSP1, hits give low values 0.816 | S. cerevisiae deletion strains, locus YHR205W, strain SCH9, hits give low values 0.812 | S. cerevisiae deletion strains, locus YIL147C, strain SLN1, hits give low values 0.926 | S. cerevisiae deletion strains, locus YJL095W, strain BCK1, hits give low values 0.881 | S. cerevisiae deletion strains, locus YJL128C, strain PBS2, hits give low values 0.903 | S. cerevisiae deletion strains, locus YJL157C, strain FAR1, hits give low values 0.886 | S. cerevisiae deletion strains, locus YJR016C, strain ILV3, hits give low values 0.936 | S. cerevisiae deletion strains, locus YJR066W, strain TOR1 (second series), hits give low values 0.91 | S. cerevisiae deletion strains, locus YJR066W, strain TOR1, hits give low values 0.815 | S. cerevisiae deletion strains, locus YKL048C, strain ELM1, hits give low values 0.941 | S. cerevisiae deletion strains, locus YKL067W, strain YNK1, hits give low values 0.902 | S. cerevisiae deletion strains, locus YKL101W, strain HSL1, hits give low values 0.893 | S. cerevisiae deletion strains, locus YKL193C, strain SDS22, hits give low values 0.932 | S. cerevisiae deletion strains, locus YKL203C, strain TOR2, hits give low values 0.884 | S. cerevisiae deletion strains, locus YLR133W, strain CKI1, hits give low values 0.869 | S. cerevisiae deletion strains, locus YLR403W, strain SFP1, hits give low values 0.836 | S. cerevisiae deletion strains, locus YML070W, strain DAK1, hits give low values 0.89 | S. cerevisiae deletion strains, locus YMR001C, strain CDC5, hits give low values 0.927 | S. cerevisiae deletion strains, locus YMR205C, strain PFK2 (second series), hits give low values 0.904 | S. cerevisiae deletion strains, locus YMR277W, strain FCP1, hits give low values 0.933 | S. cerevisiae deletion strains, locus YNL006W, strain LST8, hits give low values 0.928 | S. cerevisiae deletion strains, locus YNL020C, strain ARK1, hits give low values 0.883 | S. cerevisiae deletion strains, locus YNL161W, strain CBK1, hits give low values 0.929 | S. cerevisiae deletion strains, locus YNL183C, strain NPR1, hits give low values 0.841 | S. cerevisiae deletion strains, locus YNL207W, strain RIO2, hits give low values 0.926 | S. cerevisiae deletion strains, locus YNL222W, strain SSU72, hits give low values 0.947 | S. cerevisiae deletion strains, locus YNL307C, strain MCK1 (second series), hits give low values 0.861 | S. cerevisiae deletion strains, locus YOL078W, strain AVO1, hits give low values 0.937 | S. cerevisiae deletion strains, locus YOL136C, strain PFK27, hits give low values 0.886 | S. cerevisiae deletion strains, locus YOR061W, strain CKA2, hits give low values 0.843 | S. cerevisiae deletion strains, locus YOR119C, strain RIO1, hits give low values 0.848 | S. cerevisiae deletion strains, locus YOR231W, strain MKK1, hits give low values 0.924 | S. cerevisiae deletion strains, locus YOR329C, strain SCD5, hits give low values 0.93 | S. cerevisiae deletion strains, locus YPL031C, strain PHO85, hits give low values 0.87 | S. cerevisiae deletion strains, locus YPL153C, strain RAD53, hits give low values 0.904 | S. cerevisiae deletion strains, locus YPL204W, strain HRR25, hits give low values 0.893 | S. cerevisiae deletion strains, locus YPL209C, strain IPL1, hits give low values 0.932 | S. cerevisiae deletion strains, locus YPR025C, strain CCL1, hits give low values 0.935 | S. cerevisiae deletion strains, locus YPR106W, strain ISR1, hits give low values 0.922 | S. cerevisiae deletion strains, locus YPR111W, strain DBF20, hits give low values 0.923 | S. cerevisiae deletion strains, strain NNK1, hits give low values 0.923 | S. cerevisiae deletion strains, strain TSCII, hits give low values 0.93
active: [7] 0.74 | S. cerevisiae deletion strains, locus YLR113W, strain HOG1, hits give low values 0.808 | S. cerevisiae deletion strains, locus YPL256C, strain CLN2, hits give low values 0.843

O=C(c1ccc(-c2ccccc2)cc1)c1cc2cc([N+](=O)[O-])ccc2o1
inactive: [1] 1 | [2] 0.993 | [3] 1.02 | [4] 0.99 | [5] 1.01 | [6] 1.01 | [7] 1.01 | [8] 1.01 | [9] 0.997 | [10] 1.03 | [11] 0.993 | [12] 0.986 | [13] 0.993 | [14] 1 | [15] 0.981 | [16] 1.07 | [17] 1 | [18] 1.04 | [19] 1.01 | [20] 0.996 | [21] 1.01 | [22] 1 | [23] 1.01 | [24] 1.07 | [25] 1.12 | [26] 0.987
